The values that follow come from publication PMC4081100, “A DNA-binding-site landscape and regulatory network analysis for NAC transcription factors in Arabidopsis thaliana”.

Holding throughout (experiment): universal protein binding microarray (PBM); transcription factors of Arabidopsis thaliana; high values mean tight binding
Holding throughout (settings): protein: recombinant; tags: GST; chain copies: 2; dsDNA, one strand shown

One assay has as its target T1, GST-ANAC092(1-176) (Arabidopsis thaliana, UniProt Q9FKA0 1-176).
T1 sequence: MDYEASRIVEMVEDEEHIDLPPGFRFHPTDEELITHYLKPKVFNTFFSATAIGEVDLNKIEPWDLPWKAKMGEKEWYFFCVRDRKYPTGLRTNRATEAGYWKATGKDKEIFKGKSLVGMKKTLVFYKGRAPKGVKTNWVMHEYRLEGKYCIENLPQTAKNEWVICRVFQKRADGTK
The gist of the method:
(§1)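 Cells were induced to make GST-tagged NAC-domain, full-length or DNA-binding-domain proteins, and zinc acetate was added for zinc-finger proteins. These proteins were purified on glutathione–Sepharose 4B, quantified by A280 or anti-GST western blot, and applied in duplicate at 200 to 500 nM final to custom all-10-mer Agilent 4 × 180K arrays that primer extension had made double-stranded. Binding is given as the normalised enrichment score (E-score) for scored gapped and ungapped 8-mers.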

The next assay concerns the target T2, GST-ANAC019 NAC domain (Arabidopsis thaliana, UniProt Q9C932 14-162).
T2 sequence: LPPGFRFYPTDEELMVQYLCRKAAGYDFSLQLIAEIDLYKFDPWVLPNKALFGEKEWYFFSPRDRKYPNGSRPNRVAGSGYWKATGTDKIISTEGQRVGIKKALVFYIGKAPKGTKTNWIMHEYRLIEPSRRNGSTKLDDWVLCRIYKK
The gist of the method:
as §1

A further assay has as its target T3, GST-ANAC055(1-171) (Arabidopsis thaliana, UniProt Q9LDY8 1-171).
T3 sequence: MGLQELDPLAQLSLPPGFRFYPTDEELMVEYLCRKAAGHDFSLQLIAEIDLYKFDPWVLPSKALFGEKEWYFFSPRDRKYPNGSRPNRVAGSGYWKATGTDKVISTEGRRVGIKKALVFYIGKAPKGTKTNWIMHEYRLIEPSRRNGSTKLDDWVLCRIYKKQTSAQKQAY
The gist of the method:
as §1

The target of a further assay is T4, GST-ATAF1 NAC domain (Arabidopsis thaliana, UniProt Q39013 7-158).
T4 sequence: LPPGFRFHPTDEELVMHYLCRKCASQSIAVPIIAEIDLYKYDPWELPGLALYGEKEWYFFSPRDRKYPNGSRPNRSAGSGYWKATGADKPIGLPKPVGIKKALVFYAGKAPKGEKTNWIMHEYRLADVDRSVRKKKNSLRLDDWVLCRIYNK
The gist of the method: as §1

The target of assay [1] is T5, GST-ANAC092(1-285) full length (Arabidopsis thaliana, UniProt Q9FKA0 1-285).
T5 sequence: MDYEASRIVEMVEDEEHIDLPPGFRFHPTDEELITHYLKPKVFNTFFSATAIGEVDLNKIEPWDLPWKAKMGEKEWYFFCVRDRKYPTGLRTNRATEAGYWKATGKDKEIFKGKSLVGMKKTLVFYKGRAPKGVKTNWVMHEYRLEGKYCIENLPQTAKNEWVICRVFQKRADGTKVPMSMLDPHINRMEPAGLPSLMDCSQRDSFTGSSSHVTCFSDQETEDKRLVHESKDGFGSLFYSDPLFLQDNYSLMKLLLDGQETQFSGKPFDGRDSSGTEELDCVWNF
The method in brief: as §1

Another assay has as its target T6, GST-NAP(1-166) (Arabidopsis thaliana, UniProt O49255 1-166).
T6 sequence: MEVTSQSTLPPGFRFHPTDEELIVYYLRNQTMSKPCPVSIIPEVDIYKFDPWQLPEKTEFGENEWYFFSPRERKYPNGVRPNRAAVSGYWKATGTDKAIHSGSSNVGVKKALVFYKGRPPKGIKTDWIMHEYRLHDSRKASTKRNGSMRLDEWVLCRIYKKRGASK
The method in brief: as §1

For the next assay, the target named is T7, GST-NST2(1-184) (Arabidopsis thaliana, UniProt Q9M274 1-184).
T7 sequence: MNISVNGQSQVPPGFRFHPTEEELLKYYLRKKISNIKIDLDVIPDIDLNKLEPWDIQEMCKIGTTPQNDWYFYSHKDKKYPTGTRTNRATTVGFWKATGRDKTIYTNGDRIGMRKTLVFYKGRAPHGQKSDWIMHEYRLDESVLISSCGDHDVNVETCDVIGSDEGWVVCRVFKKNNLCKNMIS
The gist of the method:
as §1

The target of the next assay is T8, GST-NTL8 NAC domain (Arabidopsis thaliana, UniProt Q9XIN7 14-156).
T8 sequence: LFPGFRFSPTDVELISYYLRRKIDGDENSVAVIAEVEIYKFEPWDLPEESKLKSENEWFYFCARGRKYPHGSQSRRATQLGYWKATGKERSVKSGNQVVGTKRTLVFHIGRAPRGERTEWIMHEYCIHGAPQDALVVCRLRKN
The method in brief: as §1

Another assay deals with T9, GST-SND1(1-203) (Arabidopsis thaliana, UniProt Q9LPI7 1-203).
T9 sequence: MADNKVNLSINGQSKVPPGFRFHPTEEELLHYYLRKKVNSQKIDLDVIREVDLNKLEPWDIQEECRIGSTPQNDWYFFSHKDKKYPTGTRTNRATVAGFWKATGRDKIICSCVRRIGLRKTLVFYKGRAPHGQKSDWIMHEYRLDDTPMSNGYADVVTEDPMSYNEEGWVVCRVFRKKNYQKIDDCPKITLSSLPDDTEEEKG
The gist of the method: as §1

The target in the next assay is T10, GST-VND3 NAC domain (Arabidopsis thaliana, UniProt Q9FH59 12-162).
T10 sequence: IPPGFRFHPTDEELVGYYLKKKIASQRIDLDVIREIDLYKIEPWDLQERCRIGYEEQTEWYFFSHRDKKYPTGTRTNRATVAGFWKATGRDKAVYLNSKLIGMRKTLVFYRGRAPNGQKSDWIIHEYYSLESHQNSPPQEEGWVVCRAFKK
The method in brief: as §1

The target of the next assay is T11, GST-VND7 NAC domain (Arabidopsis thaliana, UniProt Q9C8W9 9-158).
T11 sequence: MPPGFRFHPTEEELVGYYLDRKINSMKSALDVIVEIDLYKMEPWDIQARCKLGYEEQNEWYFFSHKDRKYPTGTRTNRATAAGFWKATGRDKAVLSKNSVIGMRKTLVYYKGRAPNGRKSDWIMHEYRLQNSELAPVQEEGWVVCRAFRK
The gist of the method:
as §1

Consider ATGCCGTA, for which the binding signal with GST-ANAC092(1-176) came to 0.373 E-score; with GST-ANAC019 NAC domain it was 0.395 E-score; with GST-ANAC055(1-171), 0.355 E-score; in the assay with GST-ATAF1 NAC domain, 0.385 E-score; in assay [1], 0.41 E-score; in the assay with GST-NAP(1-166) it was 0.36 E-score. Moreover, the binding signal in the assay with GST-NST2(1-184) amounted to 0.117 E-score; with GST-NTL8 NAC domain, 0.0526 E-score; with GST-SND1(1-203), 0.307 E-score; in the assay with GST-VND3 NAC domain, 0.412 E-score; with GST-VND7 NAC domain, 0.432 E-score.
On to CTCACGCA, for which the binding signal was 0.416 E-score with GST-ANAC092(1-176); 0.359 E-score in the assay with GST-ANAC019 NAC domain; 0.211 E-score with GST-ANAC055(1-171); 0.0962 E-score with GST-ATAF1 NAC domain; 0.41 E-score in assay [1]; 0.171 E-score with GST-NAP(1-166). Further, the binding signal was determined as 0.22 E-score in the assay with GST-NST2(1-184); 0.0698 E-score in the assay with GST-NTL8 NAC domain; 0.286 E-score with GST-SND1(1-203); 0.194 E-score in the assay with GST-VND3 NAC domain; 0.193 E-score with GST-VND7 NAC domain.
With CACGCAAC, the binding signal with GST-ANAC092(1-176) is 0.496 E-score; with GST-ANAC019 NAC domain, 0.486 E-score; in the assay with GST-ANAC055(1-171) it was 0.463 E-score; with GST-ATAF1 NAC domain it was 0.437 E-score; in assay [1], 0.498 E-score; with GST-NAP(1-166), 0.489 E-score. Also, the binding signal in the assay with GST-NST2(1-184) came out at 0.444 E-score; with GST-NTL8 NAC domain, 0.181 E-score; with GST-SND1(1-203), 0.482 E-score; with GST-VND3 NAC domain it was 0.476 E-score; in the assay with GST-VND7 NAC domain it was 0.484 E-score.
As to ACGGCAAT, the binding signal with GST-ANAC092(1-176) was 0.298 E-score; in the assay with GST-ANAC019 NAC domain, 0.409 E-score; in the assay with GST-ANAC055(1-171), 0.375 E-score; with GST-ATAF1 NAC domain, 0.283 E-score; in [1], 0.366 E-score; with GST-NAP(1-166), 0.236 E-score. Moreover, the binding signal came to 0.286 E-score with GST-NST2(1-184); 0.188 E-score in the assay with GST-NTL8 NAC domain; 0.226 E-score in the assay with GST-SND1(1-203); 0.3 E-score in the assay with GST-VND3 NAC domain; 0.317 E-score with GST-VND7 NAC domain.
Turning to GCGTGTTA, the binding signal came to 0.415 E-score with GST-ANAC092(1-176); 0.214 E-score with GST-ANAC019 NAC domain; 0.174 E-score with GST-ANAC055(1-171); 0.141 E-score in the assay with GST-ATAF1 NAC domain; 0.432 E-score in [1]; 0.227 E-score with GST-NAP(1-166). In addition, the binding signal with GST-NST2(1-184) is 0.178 E-score; with GST-SND1(1-203), 0.199 E-score; with GST-VND3 NAC domain, 0.212 E-score; with GST-VND7 NAC domain, 0.113 E-score.
In the case of ACGTTACG, the binding signal with GST-ANAC092(1-176) was 0.389 E-score; with GST-ANAC019 NAC domain it was 0.302 E-score; with GST-ANAC055(1-171), 0.299 E-score; with GST-ATAF1 NAC domain, 0.268 E-score; in assay [1], 0.441 E-score; in the assay with GST-NAP(1-166), 0.341 E-score. Moreover, the binding signal with GST-NST2(1-184) was determined as 0.287 E-score; in the assay with GST-NTL8 NAC domain, 0.13 E-score; in the assay with GST-SND1(1-203), 0.44 E-score; with GST-VND3 NAC domain it was 0.333 E-score; with GST-VND7 NAC domain it was 0.39 E-score.
In the case of CACGTAAC, the binding signal with GST-ANAC092(1-176) worked out at 0.466 E-score; with GST-ANAC019 NAC domain it was 0.479 E-score; in the assay with GST-ANAC055(1-171), 0.452 E-score; with GST-ATAF1 NAC domain, 0.436 E-score; in assay [1] it was 0.467 E-score; in the assay with GST-NAP(1-166), 0.468 E-score. The binding signal in the assay with GST-NST2(1-184) is 0.279 E-score; with GST-NTL8 NAC domain, 0.242 E-score; in the assay with GST-SND1(1-203) it was 0.321 E-score; with GST-VND3 NAC domain, 0.44 E-score; in the assay with GST-VND7 NAC domain, 0.47 E-score.
